According to paper PMC5540273 (PLoS ONE, 2017):

Tested on: MYLK2
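Also: kd values determined as follow-up on hits from a single-replicate KINOMEscan panel screen.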

Row | SMILES | Kd [nM]
1 | O=C(Nc1n[nH]c2nc(-c3nccs3)c(Br)cc12)C1CCCC1 [SB-742609] | 130
2 | O=C(Nc1n[nH]c2cc(-c3cccc(F)c3F)ccc12)C1CC1 [SB-733894] | 92
3 | O=C(Nc1n[nH]c2nc(-c3nccs3)c(Br)cc12)C1CC1 [SB-742251] | 160
